From PubChem
Tau FP inhib: inhibitors of human tau fibril formation | P10636 | K18 P301L tau heparin fibrillization, Alexa594 FP, 6 h | Potency, µM (doses to about 57.7 µM), for the others: top-dose activity, negative = inhibition, hits mostly inhibitors | 0.39% of 280,000 active | AID 1468; also: nearly all actives have a fitted effect of over 55% in size
Target sequence (P10636 561-689 P618L limits assumed): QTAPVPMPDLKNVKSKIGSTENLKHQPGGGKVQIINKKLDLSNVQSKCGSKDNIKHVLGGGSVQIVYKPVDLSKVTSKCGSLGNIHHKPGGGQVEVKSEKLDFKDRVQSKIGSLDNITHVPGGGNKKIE
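Heparin (20 uM) drove fibril formation of recombinant tau K18 P301L, 15 uM unlabeled with 0.24 uM Alexa 594 label, for 6 hr at 37 C in 100 mM sodium acetate pH 7. Fluorescence polarization (555/632 nm) read 1 hr after 30 uM ThT.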
Tau fibril ThT: inhibitors of human tau fibril formation, thioflavin T binding; P10636; recombinant tau K18 P301L, heparin-induced fibrillization, ThT fluorescence; Potency, µM (series often up to 57.4 µM), for the others: at the top dose activity, negative = inhibition, actives largely listed as inhibitors; 2.1% of 270,000 active; AID 1460; also: nearly all actives have a fitted effect of over 55% in size
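Heparin-induced (20 uM) aggregation of recombinant human K18 P301L tau, 15 uM unlabeled with 0.24 uM labeled, pH 7 acetate buffer, 6 hr at 37 C with compound. Fibrils quantified by 30 uM ThT fluorescence after 1 hr ambient incubation.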
ALDH1A1 inh: ALDH1A1 (human) enzyme inhibition. Purified ALDH1A1, NADH fluorescence, propionaldehyde substrate. Potency, µM (top dose mostly 75.3 µM), without a hit: top-dose activity, negative = inhibition, usual class: inhibitors. 7.3% of 220,000 active. AID 1030; active = well fitted inhibition curve with a large enough effect, not every such curve was filed as active; inconclusive = small, poorly fitted or top-dose-only effect, or another doubt; inactive = no such curve, though single readings can be large or run the other way;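 also: plate controls were no enzyme wells and a reference inhibitor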
HPGD block: blocks human HPGD enzyme activity. purified HPGD, NADH fluorescence kinetic, PGE2 substrate. Potency, µM, for the others: at the top dose activity change, negative = inhibition, actives largely listed as inhibitors. 4.3% of 150,000 active. AID 894; active = well fitted inhibition curve with a large enough effect, not every such curve was filed as active; inconclusive = small, poorly fitted or top-dose-only effect, or another doubt; inactive = no such curve, though single readings can be large or run the other way
Target sequence (P15428 whole entry, looked up): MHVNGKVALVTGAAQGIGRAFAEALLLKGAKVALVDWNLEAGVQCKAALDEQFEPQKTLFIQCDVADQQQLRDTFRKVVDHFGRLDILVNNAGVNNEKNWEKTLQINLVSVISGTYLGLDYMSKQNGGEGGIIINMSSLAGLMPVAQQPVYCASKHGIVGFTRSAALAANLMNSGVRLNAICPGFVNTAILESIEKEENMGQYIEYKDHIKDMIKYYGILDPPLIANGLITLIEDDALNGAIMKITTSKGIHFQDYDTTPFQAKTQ
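20 nM HPGD preincubated 15 min at room temperature with compound in 50 mM Tris-HCl pH 8, 0.01% Tween 20. Started with 1 mM NAD+ and 30 uM prostaglandin E2; NADH fluorescence (360/450 nm) read 5 times over 30-s intervals, last minus first.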
Tau fluor cs: counter-screen for tau fibril formation inhibitors | tau K18 P301L (four-repeat tau fragment) Alexa594 fluorescence, heparin fibrillization | Potency, µM (series often up to 57.7 µM), without a hit: top-dose activity change, negative = decrease | 0.93% of 280,000 active | AID 1463; also: nearly all actives have a fitted effect of over 55% in size
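Human K18 P301L tau (15 uM unlabeled plus 0.24 uM Alexa 594-labeled, final) in 100 mM sodium acetate pH 7 was mixed with compound and 20 uM heparin and incubated 6 hr at 37 C.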
NPSR antag: blocks cAMP signaling of the human neuropeptide S receptor; 1% of 220,000 active; Q6W5P4; CHO-NPSR cells, cAMP TR-FRET, antagonist mode; Potency, µM (titrated, usually from 38.3 µM), for inactives: at the top dose activity change, negative = inhibition, actives largely listed as inhibitors; also: nearly all actives have a fitted effect of over 50% in size
Active calls of the source: *; u = inconclusive; x = not tested or not shown; [ ] = another dose, or the depositor's remark. Sampled rows, rich in hits. Any-hit rate of the full collection: about 9.5%. Unless noted, calls follow the shape of the dose curve; as a rule, active = well fitted curve in the direction sought with a large enough effect; inconclusive = small, poorly fitted or top-dose-only effect, or another doubt; inactive = no such curve, though single readings can be large; an effect the other way counts as inactive or inconclusive. Unless noted, % is scaled to controls: 0 for no effect and ±100 for the full control effect; potency is read from the fitted curve at half-maximal effect.

SMILES	Tau FP inhib	Tau fibril ThT	ALDH1A1 inh	HPGD block	Tau fluor cs	NPSR antag
N=c1sccn1CC(=O)Nc1ccc(Cl)cc1[N+](=O)[O-]	1%	-3%	28µM*	x	2%	-29%
COC(=O)CSC1=C(C#N)C(c2ccc(C(C)C)cc2)CC(=O)N1 (stereo not drawn)	8%	-6%	u	-5%	-14%	-12%[46.1 µM]
CC(NC(=O)c1ccc(Cl)c(Cl)c1)c1ccc(-c2ccccc2)cc1 (stereo not drawn)	-11%	-1%	x	x	-19%	-15%
COc1cc(C(=O)NCCSc2c(C)[nH]c3ccccc23)cc(OC)c1OC	-3%	u	x	x	25µM*[quencher]	x
O=C(NCc1ccco1)c1cc(-c2cccs2)nc2ccccc12	-9%	-4%	u	u	-25%	3%[46.1 µM]
CC(C)(C)C1CCC(OC(=O)C[N+]2(C)CCCCC2)CC1 (stereo not drawn)	3%	-4%	-6%	x	-7%	-7%
O=C(Nc1cc(Cl)cc(Cl)c1)c1ccc(F)c(S(=O)(=O)N2CCCC2)c1	14µM*	-5%	x	x	u	x
CCOc1ccc2nc3cc(N)ccc3c(N)c2c1	u	7.1µM*	u	u	13µM*[quencher]	x
CC(C)C[C@H](N)C(=O)O	x	x	6%[13.5 µM]	-2%	x	x
CCn1nnnc1SCC(=O)c1cc(Cl)ccc1OC	-1%	-7%	u	x	-6%	12%
CCN(CCn1cccn1)Cc1c(C(=O)N2CCCCCCC2)nc2ccc(Cl)cn12	-3%	4%	4%	x	2%	-23%
CC(C)=CCC/C(C)=C/CO/N=C1/[C@H]2O[C@@H]2[C@@H](O)[C@H]2[C@H]1CCn1c(=O)n(C)c(=O)n12	5%[11.6 µM]	-5%[11.5 µM]	11%[13.5 µM]	x	-8%[11.6 µM]	x
O=C(CN1C(=O)C2C3C=CC(C3)C2C1=O)N1CC(=O)N(CCc2ccccc2)C(=O)C1 (stereo not drawn)	-3%	-5%	28µM*	-4%	1%	7%[46.1 µM]
COCCCNC(=O)c1c(NC(=O)Cc2coc3c(C)c(C)ccc23)sc2c1CCCC2	7%	u	x	x	-28%	x
CC(C)c1cc(Nc2cccc(O)c2)cc(C(C)C)c1O	u	32µM*	u	1%	u	-9%[46.1 µM]
CC(C)(CSc1ncccn1)NS(=O)(=O)c1ccccc1	13%	2%	u	x	-6%	6%
COc1ccc(OC)c(N/C=C2/CCCCC2=O)c1	12%	-11%	u	18µM*	-5%	u
Cc1ccc(-n2nc(C)c3c(C(F)(F)F)cc(-c4cccnc4)nc32)cc1Cl	-7%	-1%	x	x	-4%	x
CSC1=C(C#N)C(c2ccc3c(c2)OCO3)C2=C(CCCC2=O)N1 (stereo not drawn)	3%	-1%	-6%	16µM*	-2%	-19%[46.1 µM]
CCCCOC(=O)Nc1cc(C(=O)OC)ccc1C(=O)OC	-3%	-9%	u	u	-15%	-6%[46.1 µM]
COc1ccccc1C1NC=C([N+](=O)[O-])C=C1[N+](=O)[O-] (stereo not drawn)	u	11µM*	8.9µM*	3.5µM*	u	-30%
CCOC(=O)c1c(C)sc(-c2c(-c3ccc(OC)c(F)c3)[nH]c3c2c(=O)[nH]c(=O)n3C)c1O	13%	u	x	x	13µM*[quencher]	x
NC(=O)Cn1c(=O)n(Cc2ccco2)c(=O)c2c3c(sc21)CCCCC3	-3%	-14%	11µM*	-18%	-15%	29%[46.1 µM]
COc1ccc(Sc2ccccc2CN(C)C)cc1OC	-5%	-1%	-7%	-4%	-3%	4%[46.1 µM]
COC(=O)C(C)Sc1nc2c(c(=O)n1-c1ccccc1)SCC2 (stereo not drawn)	-3%	-10%	3.2µM*	-8%	-9%	9%[46.1 µM]
COc1ccccc1Nc1nc(NCc2ccco2)c2ccccc2n1	u	u	x	x	22µM*[quencher]	u
